The values below come from PubChem BioAssay (NCATS).

In assay [1] the target is Glutathione peroxidase 1 (Homo sapiens) (UniProt P07203). Briefly: Primary qHTS Assay for Inhibitors of Recombinant Selenoprotein Glutathione Peroxidase 1 (GPX1) (AID 1845191). For activity, negative = inhibition: % is set by controls: 0 for no effect and ±100 for the full control effect. Note: nearly all actives have a fitted effect of over 65% in size. Note: potency is the fitted concentration of half-maximal effect. An outline of the steps: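 10 nM GPX1 + cpd, 30 min RT; start w/ 1 mM GSH, 0.5 mM cumene hydroperoxide, 0.5 mM NADPH, 100 nM GR, 0.01% BSA; buffer 50 mM Tris-HCl pH 7.5, 2 mM EDTA, 150 mM NaCl; Fl 340/450, 0 & 15 min.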

Assay [2] concerns the target Phospholipid hydroperoxide glutathione peroxidase GPX4 (Homo sapiens) (UniProt P36969). Description: Primary qHTS Assay for Inhibitors of Recombinant Selenoprotein Glutathione Peroxidase 4 (GPX4) (AID 1845192). For activity change, negative = inhibition: series mostly up to about 50 µM; % is set by controls: 0 for no effect and ±100 for the full control effect. Note: nearly all actives have a fitted effect of over 65% in size. Note: potency is the fitted concentration of half-maximal effect. An outline of the steps: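 NADPH consumption, followed by fluorescence at 340/450 nm between 0 and 15 min, reports GPX4 activity via coupled glutathione reductase (100 nM). Enzyme 200 nM was pre-exposed to compound 30 min; 0.5 mM cumene hydroperoxide and 1 mM GSH served as substrates.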
A general note: Quantitative high-throughput screening tests each substance at several concentrations.

Assay [3] has as its target Luciferin 4-monooxygenase (Photinus pyralis) (UniProt P08659). Description: Primary firefly luciferase (FLuc) qHTS assay for identification of artifact compounds. (AID 1845220).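 For activity change, negative = inhibition: series mostly up to about 54 µM; plate controls were DMSO vehicle for no effect and no enzyme for full effect.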 Note: nearly all actives have a fitted effect of over 60% in size. An outline of the steps: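 Compounds sat 15 min at room temperature with 10 uM luciferin and 10 uM ATP (pH 7.6 Tris acetate). Firefly luciferase (10 nM final) was then added, and luminescence was read 5 min later. Data normalized to no-enzyme and DMSO controls were Hill-fitted.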

The nature of assay [4]: Primary fluorescence-based thiol-reactive (MSTI) qHTS assay for identification of artifact compounds. (AID 1845221).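 For activity change, negative = thiol reactive: series mostly up to about 54 µM; thiol-reactive compounds lower the probe fluorescence signal.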 Note: nearly all actives have a fitted effect of over 65% in size. Note: potency is the fitted concentration of half-maximal effect. Put shortly:
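Curve-fitted percent inhibition (4-parameter Hill) derived from fluorescence, Ex 525/Em 598 nm, scaled with Acetyl-MSTI and MSTI; 1 h incubation at room temperature.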

Assay [5] deals with Nanoluciferase (engineered Oplophorus gracilirostris luciferase). Briefly: Primary Nanoluciferase (NLuc) qHTS assay for identification of artifact compounds. (AID 1845222).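 Note: series mostly up to about 54 µM; 0% = DMSO and -100% = no enzyme.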 Put shortly:
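Luminescence from secreted NLuc (filtered, 1:55-diluted S16 cell medium) read 5 min after Nano-Glo substrate; compounds preincubated 15 min, RT. Hill fits of inhibition normalized to DMSO and no-enzyme.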

Values without a mark were called inactive. Inconclusive results are not listed. The source made the active and inactive calls. Calls come from the whole dose curve; as a rule, active = well fitted curve in the direction sought with a large enough effect; inconclusive = small, poorly fitted or top-dose-only effect, or another doubt; inactive = no such curve, though single readings can be large; an effect the other way counts as inactive or inconclusive.

Sequence of Phospholipid hydroperoxide glutathione peroxidase GPX4 (Homo sapiens) (P36969 whole entry, looked up): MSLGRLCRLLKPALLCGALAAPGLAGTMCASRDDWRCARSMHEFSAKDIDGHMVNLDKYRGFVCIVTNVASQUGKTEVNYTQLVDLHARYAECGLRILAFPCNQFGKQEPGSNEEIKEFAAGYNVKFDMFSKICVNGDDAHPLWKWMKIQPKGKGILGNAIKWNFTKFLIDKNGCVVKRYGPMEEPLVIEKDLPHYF
Sequence of Glutathione peroxidase 1 (Homo sapiens) (P07203 whole entry, looked up): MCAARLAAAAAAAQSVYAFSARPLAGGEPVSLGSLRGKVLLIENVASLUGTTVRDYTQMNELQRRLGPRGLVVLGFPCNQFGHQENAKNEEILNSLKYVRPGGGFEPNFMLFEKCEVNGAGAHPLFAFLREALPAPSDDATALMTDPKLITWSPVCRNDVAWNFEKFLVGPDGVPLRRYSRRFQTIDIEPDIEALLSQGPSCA

As for `NCc1ccccc1CC(=O)N[C@@H]1C(=O)N2C(C(=O)O)=C(CSc3nnnn3CC(=O)O)CS[C@H]12`, the Potency in assay [1] is 5.08 µM (active); in assay [2] it was 15.8 µM (active).
On the same counts, the results for `CC(Oc1ccccc1)C(=O)N[C@@H]1C(=O)N2[C@@H]1SC(C)(C)[C@@H]2C(=O)O` (some centres not stated) are “inactive” and “inactive”.
On the same counts, the results for `CC(=O)OCC(=O)[C@@]12OC3(CCCC3)O[C@@H]1C[C@H]1[C@@H]3CCC4=CC(=O)C=C[C@]4(C)[C@@]3(F)[C@@H](O)C[C@@]12C` are “inactive” and “inactive”.
As to `CCN(CC)Cc1cc(Nc2ccnc3cc(Cl)ccc23)ccc1O`, the Potency entry in assay [1] and in assay [2] was “inactive” each time.
Regarding `C[C@@H]1CCN(C(=O)CC#N)C[C@@H]1N(C)c1ncnc2[nH]ccc12`, the Potency entry in assay [1] and in assay [2] was “inactive” in each case.
As for `COC(=O)[C@]12C(=O)C(C)=C(O)[C@@]1(C)C(C)=CC1[C@@]34CC[C@@H](OC(C)=O)C(C)(C)C3[C@H](C[C@]12C)OC4=O` (some centres not stated), the Potency entry in assay [1], in assay [2], in assay [3], in assay [4] and in assay [5] was “inactive” in each case.
As to `C1CCN2CC3C[C@@H](CN4CCCC[C@@H]34)[C@H]2C1`, the Potency entry in assay [1], in assay [2], in assay [3], in assay [4] and in assay [5] was “inactive” throughout.
Take `O=C(O)c1cc(O[C@@H]2O[C@H](CO[C@@H]3OC[C@@H](O)[C@H](O)[C@H]3O)[C@@H](O)[C@H](O)[C@H]2O)c2ccccc2c1O`: the Potency entry in assay [1], in assay [2], in assay [3] and in assay [5] was “inactive” throughout. Besides, the Potency in assay [4] is 3.67 µM (active).
Turning to `CC(C)(C)C(=O)OCOC(=O)[C@@H]1N2C(=O)[C@@H](N=CN3CCCCCC3)[C@H]2SC1(C)C`, the Potency result in assay [1] and in assay [2] was “inactive” in each case.
Take `Clc1cc(Cl)c(OCC#CI)cc1Cl`: the Potency result in assay [1] and in assay [2] was “inactive” each time.
Regarding `Cc1cc(/C=C/c2ccc3cc(N(C)C)ccc3[n+]2C)c(C)n1-c1ccccc1`, the Potency entry in assay [1] is “inactive”. Moreover, in assay [2], the Potency was 14.1 µM (active).
For the compound `CC(=O)OC(C)OC(=O)C(C)c1ccc(-c2ccccc2)c(F)c1` (configuration not stated), the Potency entry in assay [1] and in assay [2] was “inactive” in each case.
With `CC(C)=CCc1ccc(Oc2c(O)cc(C)cc2CO)c(C(=O)O)c1O`, the Potency entry in assay [1], in assay [2] and in assay [3] was “inactive” each time.
`CC1(C)C(C=C(Cl)Cl)C1C(=O)OCc1cccc(Oc2ccccc2)c1` (configuration not stated): the Potency result in assay [1] and in assay [2] was “inactive” in each case.
For the compound `CCCCCCCCCCCCCC[n+]1ccc(C)cc1`, the Potency entry in assay [1] and in assay [2] was “inactive” each time.
On to `O=C(/C=C/c1c(C(=O)O)[nH]c2cc(Cl)cc(Cl)c12)Nc1ccccc1`, for which the Potency result in assay [1], in assay [2], in assay [3] and in assay [4] was “inactive” throughout.
For the compound `Cc1cc(C(=O)NNCc2ccccc2)no1`, the Potency entry in assay [1] and in assay [2] was “inactive” each time.
Turning to `CC(C)C(=O)OCC(=O)[C@@]12O[C@H](C3CCCCC3)O[C@@H]1C[C@H]1[C@@H]3CCC4=CC(=O)C=C[C@]4(C)[C@H]3[C@@H](O)C[C@@]12C`, the Potency result in assay [1] and in assay [2] was “inactive” each time.
Consider `CC(=O)Oc1cc(C)c(OC(C)=O)c2ccccc12`, for which the Potency result in assay [1] and in assay [2] was “inactive” each time.
`O=C(O)c1cc(O)c2c(c1)[O][Bi][O]2`: the outcome in assay [1] was “inactive [at 0.4 µM]”; in assay [2] it was “inactive [at 0.409 µM]”.
As to `CC(C)N=c1cc2n(-c3ccc(Cl)cc3)c3ccccc3nc-2cc1Nc1ccc(Cl)cc1`, the Potency result in assay [1] and in assay [2] was “inactive” in each case.
Consider `COC(=O)[C@H]1[C@H]2C[C@@H]3c4[nH]c5ccccc5c4CCN3C[C@H]2C[C@@H](OC(=O)c2cc(OC)c(OC)c(OC)c2)[C@@H]1OC`, for which the Potency result in assay [1] was “inactive”. Further, in assay [2], the Potency is 17.8 µM (active).
Take `C/C=C/C=C/C=C/C(=O)O[C@@H]1[C@@H](OC)C2=C(C(=O)N(C(C)C(=O)O)C2)[C@@]2(C)CCCC(C)(C)[C@H]12` (some centres not stated): the Potency result in assay [1], in assay [2], in assay [3] and in assay [4] was “inactive” each time.
For `C=CCc1ccc(O[C@@H]2O[C@H](CO)[C@@H](O)[C@H](O)[C@H]2O)c(OC)c1`, the Potency result in assay [1], in assay [2], in assay [3] and in assay [5] was “inactive” each time. In addition, the Potency in assay [4] is 7.36 µM (active).
For `Nc1ncnc2c1ncn2[C@@H]1O[C@H](COP(=O)(O)OP(=O)(O)OP(=O)(O)O)[C@@H](O)[C@H]1O`, in assay [1], the outcome is “inactive [at 0.4 µM]”. Further, the activity change, negative = inhibition in assay [2] was 0.0913% [at 0.409 µM].
Consider `C[C@@H]1[C@H](O)[C@@H](C)/C=C/C=C\C=C\C=C\C=C\C=C\C=C\[C@H](O[C@@H]2O[C@H](C)[C@@H](O)[C@H](N)[C@@H]2O)C[C@@H]2O[C@](O)(C[C@@H](O)C[C@@H](O)[C@H](O)CC[C@@H](O)C[C@@H](O)CC(=O)O[C@H]1C)C[C@H](O)[C@H]2C(=O)O` (stereo in doubt), for which the Potency result in assay [1] and in assay [2] was “inactive” in each case.
As to `COC(=O)c1ccc(O[C@@H]2O[C@H](CO)[C@@H](O)[C@H](O)[C@H]2O)c(OC)c1`, the Potency entry in assay [1], in assay [2], in assay [3] and in assay [5] was “inactive” each time. In assay [4], the Potency was 16.5 µM (active).
Consider `O=C(COc1ccc(Cl)cc1)NC1CCC(NC(=O)COc2ccc(Cl)cc2)CC1` (configuration not stated), for which the Potency entry in assay [1], in assay [2], in assay [3], in assay [4] and in assay [5] was “inactive” throughout.
On to `CO/N=C(\C(=O)N[C@@H]1C(=O)N2C(C(=O)O)=C(CSc3cnns3)CS[C@H]12)c1csc(N)n1`, for which the results for the Potency in assay [1] and in assay [2] were 20.2 µM (active) and 15.8 µM (active), respectively.
As to `CC(=O)c1c(C)cc(O)cc1O[C@@H]1O[C@H](CO)[C@@H](O)[C@H](O)[C@H]1O`, the Potency result in assay [1], in assay [2] and in assay [3] was “inactive” throughout.
`CCc1cc2c(=O)c(-c3nc4ccccc4s3)coc2c(CN2CCCCC2)c1O`: in assay [1], the Potency is 11.1 µM (active). For the same compound, the Potency entry in assay [2], in assay [3] and in assay [4] was “inactive” each time.
For the compound `CC1=C(C)C(=O)OC(C(C)C2C(O)CC3C4C5OC5C5(O)CC(OC6OC(CO)C(O)C(O)C6O)CC(O)C5(C)C4CCC32C)C1` (configuration not stated), the Potency result in assay [1], in assay [2], in assay [3], in assay [4] and in assay [5] was “inactive” throughout.
As for `O=CCCCC=O`, the Potency result in assay [1] and in assay [2] was “inactive” throughout.
Regarding `CCCCCCCCCCCC[n+]1ccc2ccccc2c1`, the Potency result in assay [1] and in assay [2] was “inactive” each time.
With `COC(=O)C1=COC(O[C@@H]2O[C@H](CO)[C@@H](O)[C@H](O)[C@H]2O)/C(=C\COC(=O)c2ccc(OC3OC(CO)C(O)C(O)C3O)c(OC)c2)C1CC(=O)OCCc1ccc(O)cc1` (some centres not stated), the Potency entry in assay [1] and in assay [2] was “inactive” in each case. The outcome in assay [3] was “inactive [at 11.6 µM]”. For the same compound, the activity change, negative = thiol reactive in assay [4] was 1.89% [at 11.5 µM]. Besides, the activity, negative = inhibition in assay [5] was 4.63% [at 11.6 µM].
`CC1=C(C)C(=O)OC(C(C)(O)C2CCC3C4CC=C5CC(OC6OC(COC7OC(CO)C(O)C(O)C7O)C(O)C(O)C6O)CC(O)C5(C)C4CCC32C)C1` (configuration not stated): the Potency entry in assay [1], in assay [2], in assay [3], in assay [4] and in assay [5] was “inactive” each time.
`C[C@@H]1CCC2C(C)(C)[C@H](O)CC[C@]2(C)[C@@]12Cc1c(O)cc3c(c1O2)CN(CCO)C3=O` (some centres not stated): the Potency result in assay [1], in assay [2], in assay [3], in assay [4] and in assay [5] was “inactive” throughout.
`C[C@@H]1O[C@@H](O[C@H]2[C@H](O[C@H]3CC[C@@]4(C)C(CC[C@]5(C)C4CC=C4C6CC(C)(C)CC[C@]6(C(=O)O[C@@H]6O[C@H](CO[C@@H]7O[C@H](CO)[C@@H](O[C@@H]8O[C@@H](C)[C@H](O)[C@@H](O)[C@H]8O)[C@H](O)[C@H]7O)[C@@H](O)[C@H](O)[C@H]6O)CC[C@]45C)[C@]3(C)CO)OC[C@H](O)[C@@H]2O)[C@H](O)[C@H](O)[C@H]1O` (some centres not stated): the outcome in assay [1] was “inactive [at 9.52 µM]”; in assay [3] it was “inactive [at 11.6 µM]”. Further, in assay [2], the activity change, negative = inhibition is -7.52% [at 9.73 µM]. Further, the activity change, negative = thiol reactive in assay [4] was 181% [at 11.5 µM]. Moreover, the activity, negative = inhibition in assay [5] is 0.304% [at 11.6 µM].
For `C=C[C@H]1[C@H](O[C@@H]2O[C@H](CO[C@@H]3OC[C@](O)(CO)[C@H]3O)[C@@H](O)[C@H](O)[C@H]2O)OC=C2C(=O)OCC[C@H]21`, the Potency entry in assay [1], in assay [2], in assay [3], in assay [4] and in assay [5] was “inactive” in each case.
With `C[C@@H]1O[C@@H](O[C@H]2[C@H](O)[C@@H](C(=O)O)O[C@@H](O[C@H]3CC[C@@]4(C)C(CC[C@]5(C)C4CC=C4C6CC(C)(C)CC[C@]6(C(=O)O)CC[C@]45C)C3(C)C)[C@@H]2O[C@@H]2O[C@H](CO)[C@@H](O)[C@H](O)[C@H]2O)[C@H](O)[C@H](O)[C@H]1O` (some centres not stated), the Potency entry in assay [1] and in assay [2] was “inactive” each time. In assay [3], the outcome is “inactive [at 11.6 µM]”. For the same compound, the activity change, negative = thiol reactive in assay [4] was 296% [at 11.5 µM]. For the same compound, in assay [5], the activity, negative = inhibition was -0.245% [at 11.6 µM].
